Source: PubChem BioAssay AID1159580 (chemical genetic matrix, 2015)
Hit rate of the full screen: of about 5,500 compounds, about 2,000 (36%) were called active. Inconclusive results (about 18%) are left out. No stated cut-off is given here; in the data, active means normalized growth mostly below about 0.91 (no sharp cut-off); inconclusive means no clear call, values can overlap the other calls; inactive means mostly above about 0.92. Some of the results follow.

Experiment: chemical genetic growth profiling, strain panel (AID 1159580);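 further: tested at 20 µM; growth read once vehicle control cultures reached saturation at 30 °C; 1 = growth at the plate median or of vehicle wells; lower values mean less growth of the strain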
Conditions: growth OD

Measured: normalized growth

c1ccc2c(CC3=NCCN3)cccc2c1
inactive: S. cerevisiae deletion strains, locus YJR075W, strain HOC1, active compounds read low 1 | S. cerevisiae deletion strains, locus YKL009W, strain mrt4, active compounds read low 1.01 | S. cerevisiae deletion strains, locus YKL068W, active compounds read low 1.01 | S. cerevisiae deletion strains, locus YKL085W, strain MDH1 (second series), active compounds read low 1.02 | S. cerevisiae deletion strains, locus YKL085W, strain MDH1, active compounds read low 1.02 | S. cerevisiae deletion strains, locus YKL160W, strain elf1, active compounds read low 0.984 | S. cerevisiae deletion strains, locus YKL190W, strain CNB1, active compounds read low 1 | S. cerevisiae deletion strains, locus YKR001C, strain vps1, active compounds read low 1.01 | S. cerevisiae deletion strains, locus YKR026C, strain gcn3, active compounds read low 0.984 | S. cerevisiae deletion strains, locus YKR091W, strain srl3, active compounds read low 0.98 | S. cerevisiae deletion strains, locus YLL001W, strain dnm1, active compounds read low 0.986 | S. cerevisiae deletion strains, locus YLL026W, active compounds read low 0.997 | S. cerevisiae deletion strains, locus YLL041C, strain sdh2, active compounds read low 0.972 | S. cerevisiae deletion strains, locus YLR027C, strain aat2, active compounds read low 0.973 | S. cerevisiae deletion strains, locus YLR039C, strain RIC1, active compounds read low 1.04 | S. cerevisiae deletion strains, locus YLR058C, strain SHM2, active compounds read low 1.01 | S. cerevisiae deletion strains, locus YLR102C, strain apc9, active compounds read low 1.02 | S. cerevisiae deletion strains, locus YLR113W, strain HOG1, active compounds read low 0.991 | S. cerevisiae deletion strains, locus YLR221C, strain rsa3, active compounds read low 0.995 | S. cerevisiae deletion strains, locus YLR258W, strain gsy2, active compounds read low 0.991 | S. cerevisiae deletion strains, locus YLR262C, strain YPT6 (second series), active compounds read low 0.97 | S. cerevisiae deletion strains, locus YLR262C, strain YPT6, active compounds read low 1.03 | S. cerevisiae deletion strains, locus YLR268W, strain sec22, active compounds read low 1.02 | S. cerevisiae deletion strains, locus YLR320W, strain mms22, active compounds read low 0.979 | S. cerevisiae deletion strains, locus YLR330W, strain CHS5, active compounds read low 1.01 | S. cerevisiae deletion strains, locus YLR342W, strain FKS1 (second series), active compounds read low 1.03 | S. cerevisiae deletion strains, locus YLR342W, strain FKS1, active compounds read low 0.971 | S. cerevisiae deletion strains, locus YLR357W, strain rsc2, active compounds read low 0.942 | S. cerevisiae deletion strains, locus YLR370C, strain arc18, active compounds read low 0.978 | S. cerevisiae deletion strains, locus YLR371W, strain rom2, active compounds read low 1.04 | S. cerevisiae deletion strains, locus YLR384C, strain iki3, active compounds read low 0.962 | S. cerevisiae deletion strains, locus YLR418C, strain cdc73, active compounds read low 1.02 | S. cerevisiae deletion strains, locus YML016C, strain PPZ1, active compounds read low 1.01 | S. cerevisiae deletion strains, locus YML032C, strain rad52, active compounds read low 1.03 | S. cerevisiae deletion strains, locus YML120C, strain ndi1, active compounds read low 0.977 | S. cerevisiae deletion strains, locus YML124C, strain tub3, active compounds read low 1.02 | S. cerevisiae deletion strains, locus YMR058W, strain fet3, active compounds read low 0.976 | S. cerevisiae deletion strains, locus YMR078C, strain ctf18, active compounds read low 1.02 | S. cerevisiae deletion strains, locus YMR125W, strain sto1, active compounds read low 0.938 | S. cerevisiae deletion strains, locus YMR129W, active compounds read low 0.96 | S. cerevisiae deletion strains, locus YMR205C, strain PFK2, active compounds read low 0.987 | S. cerevisiae deletion strains, locus YMR223W, strain ubp8, active compounds read low 1.01 | S. cerevisiae deletion strains, locus YMR231W, strain pep5, active compounds read low 0.981 | S. cerevisiae deletion strains, locus YMR263W, strain SAP30, active compounds read low 1 | S. cerevisiae deletion strains, locus YMR307W, strain GAS1, active compounds read low 1.01 | S. cerevisiae deletion strains, locus YNL067W, strain RPL9B, active compounds read low 1 | S. cerevisiae deletion strains, locus YNL071W, strain lat1, active compounds read low 0.961 | S. cerevisiae deletion strains, locus YNL128W, strain TEP1, active compounds read low 1.01 | S. cerevisiae deletion strains, locus YNL153C, strain GIM3, active compounds read low 1 | S. cerevisiae deletion strains, locus YNL183C, strain NPR1, active compounds read low 0.957 | S. cerevisiae deletion strains, locus YNL209W, strain ssb2, active compounds read low 0.968 | S. cerevisiae deletion strains, locus YNL233W, strain BNI4, active compounds read low 1.01 | S. cerevisiae deletion strains, locus YNL248C, strain rpa49, active compounds read low 0.963 | S. cerevisiae deletion strains, locus YNL250W, strain rad50, active compounds read low 1.02 | S. cerevisiae deletion strains, locus YNL271C, strain bni1, active compounds read low 1.02 | S. cerevisiae deletion strains, locus YNL298W, strain CLA4, active compounds read low 1.01 | S. cerevisiae deletion strains, locus YNL307C, strain MCK1, active compounds read low 1.03 | S. cerevisiae deletion strains, locus YNL322C, strain KRE1 (second series), active compounds read low 0.958 | S. cerevisiae deletion strains, locus YNL322C, strain KRE1, active compounds read low 1 | S. cerevisiae deletion strains, locus YNR049C, strain mso1, active compounds read low 0.982 | S. cerevisiae deletion strains, locus YNR052C, strain pop2, active compounds read low 1.02 | S. cerevisiae deletion strains, locus YOL006C, strain TOP1, active compounds read low 1.03 | S. cerevisiae deletion strains, locus YOL012C, strain htz1 0.662 | S. cerevisiae deletion strains, locus YOL147C, strain pex11, active compounds read low 1.02 | S. cerevisiae deletion strains, locus YOR001W, strain rrp6, active compounds read low 0.934 | S. cerevisiae deletion strains, locus YOR061W, strain CKA2, active compounds read low 1.01 | S. cerevisiae deletion strains, locus YOR069W, strain VPS5, active compounds read low 1 | S. cerevisiae deletion strains, locus YOR070C, strain gyp1, active compounds read low 1.01 | S. cerevisiae deletion strains, locus YOR080W, strain dia2, active compounds read low 0.965 | S. cerevisiae deletion strains, locus YOR083W, strain WHI5, active compounds read low 0.994 | S. cerevisiae deletion strains, locus YOR106W, strain vam3, active compounds read low 0.97 | S. cerevisiae deletion strains, locus YOR136W, strain idh2, active compounds read low 1.02 | S. cerevisiae deletion strains, locus YOR144C, strain elg1, active compounds read low 1.02 | S. cerevisiae deletion strains, locus YOR184W, strain ser1, active compounds read low 1.02 | S. cerevisiae deletion strains, locus YOR231W, strain MKK1, active compounds read low 1.02 | S. cerevisiae deletion strains, locus YOR265W, strain rbl2, active compounds read low 0.987 | S. cerevisiae deletion strains, locus YOR270C, strain vph1, active compounds read low 0.914 | S. cerevisiae deletion strains, locus YOR290C, strain snf2, active compounds read low 0.984 | S. cerevisiae deletion strains, locus YOR316C, strain cot1, active compounds read low 1.03 | S. cerevisiae deletion strains, locus YPL051W, strain arl3, active compounds read low 0.988 | S. cerevisiae deletion strains, locus YPL055C, strain LGE1, active compounds read low 1.02 | S. cerevisiae deletion strains, locus YPL078C, strain atp4, active compounds read low 0.981 | S. cerevisiae deletion strains, locus YPL106C, strain sse1, active compounds read low 0.968 | S. cerevisiae deletion strains, locus YPL240C, strain hsp82, active compounds read low 0.997 | S. cerevisiae deletion strains, locus YPL241C, strain CIN2, active compounds read low 1 | S. cerevisiae deletion strains, locus YPL256C, strain CLN2, active compounds read low 0.987 | S. cerevisiae deletion strains, locus YPR119W, strain clb2, active compounds read low 1.02 | S. cerevisiae deletion strains, locus YPR141C, strain kar3, active compounds read low 1.03 | S. cerevisiae deletion strains, locus YPR163C, strain tif3, active compounds read low 1.02 | S. cerevisiae deletion strains, locus YPR167C, strain met16, active compounds read low 1.02 | S. cerevisiae deletion strains, strain wtn01, active compounds read low 1.02 | S. cerevisiae strains, strain wild type, active compounds read low 1
